{
  "source": "PubChem BioAssay (Tox21)",
  "note": "Records with an inconclusive call do not appear. The source made the active and inactive calls. The call rests on the fitted dose curve.",
  "data": [
    {"assay": "qHTS assay to identify small molecule agonists of the NFkB signaling pathway - cell viability counter screen (AID 1159515); further: nearly all actives have a fitted effect of over 55% in size", "settings": "NFkB-bla ME-180 viability, CellTiter-Glo luminescence, 5 h; series mostly up to 61 µM", "how_it_was_run": "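Cells are seeded (2,000 NFkB-bla ME-180 per well), rested overnight, and dosed with DMSO-dissolved compounds for 5 hr at 37 C. Viability is then read by CellTiter-Glo luminescence after 30 min at room temperature.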", "values": [
      {"molecule": "NS(=O)(=O)c1ccccc1OC(F)(F)F", "outcome": "inactive"},
      {"molecule": "C[C@@H]1C[C@H]2[C@@H]3C[C@H](F)C4=CC(=O)C=C[C@]4(C)[C@@]3(F)[C@@H](O)C[C@]2(C)[C@@]1(O)C(=O)CO", "outcome": "inactive"},
      {"molecule": "CCOC(=O)CC#N", "outcome": "inactive"},
      {"molecule": "CC(=O)OCC(=O)[C@@]1(O)[C@H](OC(C)=O)C[C@H]2[C@@H]3CCC4=CC(=O)C=C[C@]4(C)[C@@]3(F)[C@@H](O)C[C@@]21C", "outcome": "inactive"},
      {"molecule": "COCCOCCOCCOC", "outcome": "inactive"},
      {"molecule": "C=COCCOCCOC=C", "outcome": "inactive"},
      {"molecule": "BrC/C=C/CBr", "outcome": "inactive"},
      {"molecule": "C[N+](C)(C)CC(O)CCl", "note": "(configuration not stated)", "outcome": "inactive"},
      {"molecule": "CCCCCCCCCCCCC", "outcome": "inactive"},
      {"molecule": "CCCCC[Si](OCC)(OCC)OCC", "outcome": "inactive"},
      {"molecule": "C/C=C(\\C)C(=O)OCC/C=C\\CC", "outcome": "inactive"},
      {"molecule": "CNC(=O)NC", "outcome": "inactive"},
      {"molecule": "CC1CCC(C(C)(C)S)C(=O)C1", "note": "(configuration not stated)", "outcome": "inactive"},
      {"molecule": "CC(=O)N1CCN(c2ccc(O)cc2)CC1", "outcome": "inactive"},
      {"molecule": "O=S(=O)(O)CCO", "outcome": "inactive"},
      {"molecule": "FC(F)(F)c1ccc(Cl)cc1Cl", "outcome": "inactive"},
      {"molecule": "CCCCCCCCCCCCCC(=O)OC", "outcome": "inactive"},
      {"molecule": "CCCCOC(=O)C(=O)OCCCC", "outcome": "inactive"},
      {"molecule": "Nc1nc(=O)n([C@@H]2O[C@H](CO)[C@@H](O)[C@@H]2F)cc1I", "outcome": "inactive"},
      {"molecule": "C[C@H]1O[C@H](O[C@H]2[C@H](O)[C@@H](O)[C@@H](O[C@H]3[C@H](O)[C@@H](O)[C@H](O)O[C@@H]3CO)O[C@@H]2CO)[C@H](O)[C@@H](O)[C@@H]1N[C@H]1C=C(CO)[C@@H](O)[C@H](O)[C@H]1O", "outcome": "inactive"},
      {"molecule": "CC(=O)Nc1ccc(C)cc1", "outcome": "inactive"},
      {"molecule": "C=CC(C)(O)CC/C=C(\\C)CC", "note": "(configuration not stated)", "outcome": "inactive"},
      {"molecule": "O=C(O)c1c(Cl)ccc(Cl)c1Cl", "outcome": "inactive"},
      {"molecule": "CC(C)COC(=O)COc1ccc(Cl)cc1Cl", "outcome": "inactive"},
      {"molecule": "CNC(=O)C(c1ccccc1)c1ccccc1", "outcome": "inactive"},
      {"molecule": "Cc1nc2ccccc2c(=O)o1", "outcome": "inactive"},
      {"molecule": "C=C[C@@H](C)CCC=C(C)C", "outcome": "inactive"},
      {"molecule": "NC(=O)NC(=O)Cc1ccccc1", "outcome": "inactive"},
      {"molecule": "Nc1ccc(S(=O)(=O)NC(=O)c2ccccc2)cc1", "outcome": "inactive"},
      {"molecule": "CC(=O)OCCCc1ccccc1", "outcome": "inactive"},
      {"molecule": "CCCCCCCCCCCCOC(C)=O", "outcome": "inactive"},
      {"molecule": "c1ccccc1", "outcome": "inactive"},
      {"molecule": "NC(=O)NNC(N)=O", "outcome": "inactive"},
      {"molecule": "Cc1cc(O)c2c(c1)C(=O)c1cccc(O)c1C2=O", "outcome": "inactive"},
      {"molecule": "O=C(O)c1ccccc1C(=O)OCc1ccccc1", "outcome": "inactive"},
      {"molecule": "CN(C)CCOCCN(C)CCO", "outcome": "inactive"},
      {"molecule": "CC(C)(CO)[C@@H](O)C(=O)NCCCO", "outcome": "inactive"}
    ]}
  ]
}
